Laboratory results reported in PubChem BioAssay.
Unmarked numbers belong to inactive results. The source made the active and inactive calls. Unless noted, no stated cut-off is given here; in the data, active means inhibition above about 36%; inactive means the rest.

What was measured:
[1] = tested on: transactivating tegument protein VP16 (Human herpesvirus 1); assay: compounds suppressing VP16-driven luciferase signal – cell-based, luminescence, single concentration, counter-screen for SRC2 inhibitor project (AID 652007); conditions: cell-based VP16 transactivation luciferase reporter, at 8.9 µM, active compounds read high
[2] = molecular target: Nuclear receptor coactivator 2 (Homo sapiens) (UniProt Q15596); assay: inhibition of GAL4-SRC2 driven luciferase expression – cell-based, luminescence, HEK293, triplicate, confirmation (AID 652008;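 active means mean inhibition above 46.5%, the solvent-only control mean plus 3 SD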;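 further: 0% = DMSO-treated cells and 100% = Gossypol at 36 µM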); conditions: HEK293 GAL4-SRC2 luciferase reporter, at 8.9 µM, active compounds read high
Nuclear receptor coactivator 2 (Homo sapiens), sequence (Q15596 whole entry, looked up, the tested form may be a part): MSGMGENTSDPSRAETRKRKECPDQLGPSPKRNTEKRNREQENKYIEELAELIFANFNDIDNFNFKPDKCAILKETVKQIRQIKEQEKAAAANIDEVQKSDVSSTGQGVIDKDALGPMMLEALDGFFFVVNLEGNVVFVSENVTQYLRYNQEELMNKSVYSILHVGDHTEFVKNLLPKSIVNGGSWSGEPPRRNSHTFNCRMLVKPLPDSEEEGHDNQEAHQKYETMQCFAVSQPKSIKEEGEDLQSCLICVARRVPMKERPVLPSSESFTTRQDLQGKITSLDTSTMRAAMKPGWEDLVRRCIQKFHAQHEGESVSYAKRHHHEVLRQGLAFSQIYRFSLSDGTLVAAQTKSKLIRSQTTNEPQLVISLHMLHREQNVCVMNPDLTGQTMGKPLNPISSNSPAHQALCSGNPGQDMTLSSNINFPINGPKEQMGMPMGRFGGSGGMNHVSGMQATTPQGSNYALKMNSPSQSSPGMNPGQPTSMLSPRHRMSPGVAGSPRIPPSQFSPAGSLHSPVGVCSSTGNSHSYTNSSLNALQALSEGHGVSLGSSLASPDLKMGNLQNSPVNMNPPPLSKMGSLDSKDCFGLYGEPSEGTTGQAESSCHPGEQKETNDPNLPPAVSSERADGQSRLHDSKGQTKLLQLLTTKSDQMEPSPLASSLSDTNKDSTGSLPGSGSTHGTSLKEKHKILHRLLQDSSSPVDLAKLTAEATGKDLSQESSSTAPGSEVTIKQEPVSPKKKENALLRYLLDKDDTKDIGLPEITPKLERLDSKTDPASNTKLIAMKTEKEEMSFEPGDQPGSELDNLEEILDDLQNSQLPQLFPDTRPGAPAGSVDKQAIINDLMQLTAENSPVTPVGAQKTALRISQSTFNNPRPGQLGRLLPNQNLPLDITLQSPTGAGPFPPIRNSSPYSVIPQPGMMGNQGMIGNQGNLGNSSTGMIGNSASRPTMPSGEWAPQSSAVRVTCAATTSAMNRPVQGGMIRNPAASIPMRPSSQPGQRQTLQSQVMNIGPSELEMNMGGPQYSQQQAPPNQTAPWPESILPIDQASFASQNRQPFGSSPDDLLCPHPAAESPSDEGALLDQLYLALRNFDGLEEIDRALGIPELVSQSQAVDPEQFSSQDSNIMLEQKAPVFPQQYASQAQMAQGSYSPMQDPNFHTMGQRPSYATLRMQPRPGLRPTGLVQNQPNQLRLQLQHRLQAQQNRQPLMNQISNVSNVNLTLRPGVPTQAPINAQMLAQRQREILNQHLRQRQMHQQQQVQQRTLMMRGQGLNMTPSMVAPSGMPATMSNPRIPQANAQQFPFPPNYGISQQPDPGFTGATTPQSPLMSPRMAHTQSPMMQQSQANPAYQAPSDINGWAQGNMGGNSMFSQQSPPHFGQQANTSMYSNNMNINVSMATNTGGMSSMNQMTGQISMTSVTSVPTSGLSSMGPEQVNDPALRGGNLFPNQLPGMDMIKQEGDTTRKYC

Structure (SMILES) | inhibition [1] [%] | inhibition [2]
O=C(C1=NN[C@@H]2C(=O)N(c3cccc(C(F)(F)F)c3)C(=O)[C@H]12)c1ccc2ccccc2n1 | 2.15 | 6.3%
Cc1ccc(NC(=O)COC(=O)C2=NN(c3ccccc3)C(=O)CC2)c(Br)c1 | -16.2 | -37.9%
CCn1c(=O)c2c(cnn2C)c2ccccc21 | 25.8 | 50.6% (active)
CC1=CC(C)(C)Nc2ccc(OC(=O)c3cccnc3)cc21 | -32.4 | 39.7%
Cc1cc(F)ccc1NC(=O)CCc1c(C)nn(-c2ccc(N3CCCCC3)nn2)c1C | -53 | 3.56%
CC(=O)OC1CCC2(C)C(CCC3C4CC=C(C(C)=O)C4(C)OC(=O)CC32)C1 (centres undefined) | 20.8 | 16.1%
COc1ccc(C)cc1Nc1n[n+](-c2ccccc2)c(-c2c(Cl)cccc2Cl)s1 | 19.4 | 22.7%
Cc1nc2cc(-c3ccc(Cl)cc3)nn2c(C)c1CCC(=O)NC(C)c1ccc2c(c1)OCCO2 (centres undefined) | -10.9 | 72.8% (active)
COc1cc2[nH]c3c(=O)n4c(nc3c2cc1OC)SCCC4 | -66.2 | 13.4%
O=C(CCl)Nc1ccccc1C(=O)NCc1ccccc1 | 0.94 | 42.9%
COc1cc(Cn2c3ccc(NC(=O)CC(C)c4ccccc4)cc3c(=O)n2C)ccc1F (centres undefined) | -0.16 | 2.27%
CCCCC(=O)Nc1ccc(C)c(S(=O)(=O)N2CCCCCC2)c1 | -13.7 | 18.4%
